SW480 rereplic – induces DNA re-replication in SW480 colon adenocarcinoma cells; SW480 DNA re-replication, Hoechst DNA content imaging, 48 h; Potency, µM (top dose mostly 46.1 µM), for the others: top-dose re-replication activation, actives largely listed as activators; hit rate 1.8% among 340,000; AID 624297; also: potency is read from the fitted curve at half-maximal effect; % of control where 0% means no effect; nearly all actives have a fitted effect of over 55% in size
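Compounds, transferred as 23 nL by pin tool, were incubated with cells for 48 hr; DNA content per nucleus was then quantified by Hoechst staining and fluorescence plate imaging.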
MCF10A rerep – inducers of DNA re-replication in MCF 10A breast cells | MCF 10A DNA re-replication, Hoechst nuclear intensity, 48 h | Potency, µM (top dose mostly 46.1 µM), inactives show at the highest dose activity, positive = re-replication, actives largely listed as activators | hit rate 2.9% among 350,000; also: potency is read from the fitted curve at half-maximal effect; % of control where 0% means no effect; nearly all actives have a fitted effect of over 50% in size
KCNH2 3.1 inh – KCNH2 3.1 (human) potassium channel inhibition. U2OS KCNH2 3.1, thallium flux FluxOr; stronger effect = lower value. activity change, % (tested at about 1.8 µM). hit rate 0.95% among 340,000;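 active = maximum activity change below -70%; inconclusive = maximum activity change from -70% to -50%; inactive = maximum activity change above -50%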;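 also: thallium influx rate constant from kinetic fluorescence after stimulation buffer; % is scaled to controls: 0 for no effect and ±100 for the full control effect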
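Measured as rate of thallium-driven FluxOr signal in transduced U2OS cells carrying the 3.1 channel, read kinetically for 2 min upon stimulation; values are rate constants scaled to DMSO control wells.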
KB-3-1 tox – KB-3-1 parental cell cytotoxicity | AID 1347075 | Potency, µM (titrated, usually from 46.1 µM), hits mostly cytotoxic | KB-3-1 viability, CellTiter-Glo ATP luminescence, 72 h | hit rate 1.4% among 400,000; also: potency is read from the fitted curve at half-maximal effect; % is scaled to controls: 0 for no effect and ±100 for the full control effect; nearly all actives have a fitted effect of over 60% in size
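Cytotoxicity in the drug-sensitive parental line KB-3-1 was scored as loss of CellTiter-Glo luminescence following 72 h incubation with compound. Values come from curve fitting of normalized concentration-response data.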
hERG WT inh – blocks the wildtype human KCNH2 potassium channel; AID 720551; hit rate 0.37% among 340,000; activity change, % at 1.84 µM; Q12809; U2OS, BacMam KCNH2, thallium flux FluxOr; stronger effect = lower value;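 active = maximum activity change below -70%; inconclusive = maximum activity change between -70% and -50%; inactive = maximum activity change above -50%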; also: % is scaled to controls: 0 for no effect and ±100 for the full control effect
Target sequence (Q12809 whole entry, looked up): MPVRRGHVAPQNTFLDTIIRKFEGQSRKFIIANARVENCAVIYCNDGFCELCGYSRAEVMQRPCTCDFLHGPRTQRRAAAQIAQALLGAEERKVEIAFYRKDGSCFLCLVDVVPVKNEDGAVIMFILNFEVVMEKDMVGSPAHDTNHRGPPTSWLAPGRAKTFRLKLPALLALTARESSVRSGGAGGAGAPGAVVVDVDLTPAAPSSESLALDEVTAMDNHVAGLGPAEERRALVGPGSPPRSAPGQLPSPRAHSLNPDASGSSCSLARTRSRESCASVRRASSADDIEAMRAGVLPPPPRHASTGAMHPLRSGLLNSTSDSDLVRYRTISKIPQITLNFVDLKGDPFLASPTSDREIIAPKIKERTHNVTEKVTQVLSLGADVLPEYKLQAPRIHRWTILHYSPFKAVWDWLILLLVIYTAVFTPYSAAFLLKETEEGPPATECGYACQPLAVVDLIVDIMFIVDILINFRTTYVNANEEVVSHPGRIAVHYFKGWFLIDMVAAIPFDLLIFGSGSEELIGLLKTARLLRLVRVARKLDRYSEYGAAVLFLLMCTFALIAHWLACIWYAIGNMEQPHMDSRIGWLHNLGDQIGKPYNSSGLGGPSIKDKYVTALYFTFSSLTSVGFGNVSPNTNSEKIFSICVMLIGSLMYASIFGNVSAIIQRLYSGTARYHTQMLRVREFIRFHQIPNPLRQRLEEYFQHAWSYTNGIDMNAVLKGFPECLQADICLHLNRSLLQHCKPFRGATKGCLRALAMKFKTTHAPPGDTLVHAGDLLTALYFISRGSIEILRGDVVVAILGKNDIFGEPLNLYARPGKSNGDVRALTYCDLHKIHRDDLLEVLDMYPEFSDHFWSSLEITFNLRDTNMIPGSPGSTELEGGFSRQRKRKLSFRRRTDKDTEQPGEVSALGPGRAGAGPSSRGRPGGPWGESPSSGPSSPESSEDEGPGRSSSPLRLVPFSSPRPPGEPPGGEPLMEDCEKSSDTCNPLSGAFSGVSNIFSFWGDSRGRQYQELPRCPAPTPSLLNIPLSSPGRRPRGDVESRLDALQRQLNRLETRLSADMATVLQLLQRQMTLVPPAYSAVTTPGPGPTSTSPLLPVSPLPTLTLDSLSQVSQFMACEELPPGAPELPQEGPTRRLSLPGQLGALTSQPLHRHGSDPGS
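U2OS cells transduced with wild-type KCNH2 virus are loaded with FluxOr dye for 45 min, and thallium flux is measured in kinetic reads before and after stimulation buffer. Rate constants are normalized to DMSO controls.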
KB-V1 MDR tox – KB-V1 MDR subline cytotoxicity; KB-V1 MDR cells viability, CellTiter-Glo, 72 h; Potency, µM (doses to about 46.1 µM), most hits filed as cytotoxic; hit rate 3.4% among 400,000; also: potency is read from the fitted curve at half-maximal effect; % is scaled to controls: 0 for no effect and ±100 for the full control effect; nearly all actives have a fitted effect of over 60% in size
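Drug-selected KB-V1 cells, grown in DMEM lacking phenol red with 10% FBS, receive compound titrations; after three days at 37 degrees C, surviving cell ATP is quantified by CellTiter-Glo luminescence and responses normalized and curve-fitted.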
* marks the source's active call; other numbers are inactive results; i = inactive; u = inconclusive; x = not tested or not shown. Hits are enriched below; roughly 7.6% of the tested compounds scored in any of these assays. Unless noted, calls follow the shape of the dose curve; as a rule, active = well fitted curve in the direction sought with a large enough effect; inconclusive = small, poorly fitted or top-dose-only effect, or another doubt; inactive = no such curve, though single readings can be large; an effect the other way counts as inactive or inconclusive.

SMILES	SW480 rereplic	MCF10A rerep	KCNH2 3.1 inh	KB-3-1 tox	hERG WT inh	KB-V1 MDR tox
CC(=O)Nc1ccc(S(=O)(=O)NCCc2ccc(F)cc2)cc1	-5%	20%	9	i	3	23µM*
Nc1ccc(Oc2ccc3nc(-c4ccccc4)c(-c4ccccc4)nc3c2)cc1	11%	11%	-2	u	0	u
CCO[C@H]1OC(C(=O)N2CCN(Cc3ccc4c(c3)OCO4)CC2)=C[C@@H](C)[C@@H]1CCCO	-57%	1%	9	i	9	i
Cc1ccc(CN2CCSc3ccc(C(=O)N4CCN(c5ncccn5)CC4)cc32)cc1	u	u	0	21µM*	-4	21µM*
CC(C)c1ccccc1NC(=S)N(C)C	-4%	u	1	i	-3	i
Cc1ccc(C)c(NC(=O)c2cc[n+](C)cc2)c1	-17%	7%	-8	u	-10	i
CC1=NN(C(N)=S)C(=O)C1N=Nc1ccccc1Cl (centres undefined)	8.2µM*	u	-15	i	-11	i
Cc1ccc(NC(=O)/C(=C\c2cccc([N+](=O)[O-])c2)NC(=O)c2cccs2)cc1	3%	7%	-84*	i	4	u
O=C1Nc2ccc(S(=O)(=O)N3CCCC3)c3cccc1c23	-5%	0%	-18	i	-21	u
CCn1c(=O)c(C(=O)Nc2ncccc2O)c(O)c2ccccc21	5%	u	7	i	-4	i
Cc1ccc(F)cc1NC(=O)c1ccc(NS(=O)(=O)c2ccc(Br)s2)cc1	u	u	-12	i	2	16µM*
Cc1cc2c(c3oc(=O)c4ccccc4c13)CN(Cc1ccc(F)cc1)CO2	x	x	x	i	x	i
O=C(CNc1ccccc1-c1ccccc1)NCc1ccccc1	5%	15%	2	i	-5	16µM*
Cc1ccc(-c2cc(C(=O)N3CCN(c4ccccc4O)CC3)c3ccccc3n2)o1	27%	14%	-5	i	8	i
CC(C)Sc1nc2ccccc2[nH]1	-12%	u	-110*	i	12	i
CN(C)S(=O)(=O)c1ccccc1C#N	-6%	19%	10	i	-1	i
Cc1ccc(/C=C(/C#N)C(=O)NC(C)c2ccccc2)o1 (centres undefined)	6%	-4%	7	i	-2	18µM*
Cc1ccc(CN2CCSc3ccc(C(=O)NCCCN4CCOCC4)cc32)cc1	-3%	u	-5	i	3	i
COc1ccc(-c2ccc3c(c2)c(Sc2ccccc2)c(-c2ccccc2)n3C)cn1	x	x	x	u	x	i
Cc1ccc(C)c(S(=O)(=O)N2CCCOC2CNC(=O)C(=O)NCc2ccco2)c1 (centres undefined)	8%	-1%	-10	u	1	23µM*
O=C(c1cc(-c2ccc(Br)cc2)nc2ccccc12)N1CCN(c2ccccc2O)CC1	u	u	-74*	i	-5	i
C[N+]1=C(/C=C/Nc2ccccc2Cl)C(C)(C)c2ccccc21	8%	5%	-23	i	-80*	u
COc1ccc(N2CCN(C(=O)c3ccccc3NC(=O)c3ccccc3)CC2)cc1	u	u	1	u	7	i
CC(C)Cn1cc(C(=O)NCCCN2CCC(C)CC2)c2c3ccccc3n(C)c2c1=O	-4%	0%	15	i	4	i
COc1ccc(N2CCN(C(=O)c3ccc4nc(N5CCC(C)CC5)sc4c3)CC2)cc1	x	x	x	i	x	i
SMILES	SW480 rereplic	MCF10A rerep	KCNH2 3.1 inh	KB-3-1 tox	hERG WT inh	KB-V1 MDR tox
Cc1cc(NC(=O)c2ccco2)ccc1NC(=O)c1ccco1	-5%	-2%	-19	u	-8	23µM*
COc1c(C)cc(Br)cc1C(=O)Nc1cccc(NC(=O)c2ccco2)c1	-2%	u	-20	i	5	3.3µM*
O=C(CSc1ncnc2c1oc1ccccc12)Nc1ccc2c(c1)OCCO2	-2%	22%	0	i	5	16µM*
CCOC(=O)c1sc(NS(=O)(=O)c2ccccc2)nc1C	13%	-1%	0	i	-9	i
N/N=C/C(=N\Nc1ccc(Cl)cc1)C(=O)c1ccncc1	10µM*	-2%	1	i	9	i
CC(C)n1c(=O)c2ccccc2n1Cc1cn(Cc2cccs2)nn1	x	x	x	i	x	i
Cc1ccccc1-c1nc(S(=O)(=O)c2ccccc2)c(NCCCN2CCOCC2)o1	5%	-3%	-17	23µM*	59	i
Cc1ccc(NS(=O)(=O)c2ccc(-c3cnc(C4CC4)o3)cc2)c(C)c1	9.2µM*	0.73µM*	5	2.1µM*	-16	2.6µM*
COc1ccc(/C=C2\CCCc3c2nc2ccccc2c3C(=O)OCC(=O)c2c(N)n(C)c(=O)n(C)c2=O)cc1	u	4.6µM*	x	x	x	x
CC(C)C[C@@H](CN1CCCC1CN1C(=S)NC[C@@H]1Cc1ccc(O)cc1)N1C[C@H](Cc2ccc(O)cc2)N(CC2CCCCC2)C1=S (some centres undefined)	u	7.3µM*	-38	u	-47	u
NC(c1csc(NC(=O)Nc2cccc(Cl)c2)n1)C1CCCCC1 (centres undefined)	x	x	x	u	x	i
CCCc1nc(-c2cc3ccc(C)cc3[nH]c2=O)no1	3%	-1%	16	i	-4	12µM*
CC(C)(C)c1ccc(OCCCNC2CCCC2)cc1	u	16µM*	-32	u	60	u
COC(=O)N/N=C\c1c(C)[nH]n(-c2ccccc2)c1=O	-2%	-23%	0	i	-7	i
CC(C)[C@H](NS(=O)(=O)c1ccccc1)C(=O)Nc1ccccc1N1CCOCC1	-2%	2%	7	i	6	8.2µM*
CCCc1cc(C(=O)Cc2ccc(F)cc2)c(O)cc1O	-8%	u	-6	i	-5	i
COc1ccc(CNC(=O)c2ccc(-c3nc(CSc4ccc(C)cc4)c(C)o3)cc2)cc1OC	x	x	x	i	x	i
CCCCN(CCCC)C(=O)C1(P(=O)(c2ccccc2)c2ccccc2)CCC1	18%	u	6	i	1	u
CCc1ccc(C(=O)CSc2nc3cc(S(=O)(=O)N4CCOCC4)ccc3n2CC)cc1	13%	-2%	-7	i	4	21µM*
